# High-throughput results: PubChem BioAssay, National Center for Advancing Translational Sciences (NCATS)
# Cycloheximide cs: Cycloheximide Counterscreen for Small Molecule Inhibitors of Shiga Toxin. cell reporter, cycloheximide protein synthesis inhibition counterscreen. max response, %. 300,000 tested, 12% active; in the data active = max response mostly above about 13%, no sharp cut-off; inactive = mostly below about 14%; note: read at 38.3 µM for the half of the compounds with a filed dose; 0% is about no effect
# FBPA Giardia inh: qHTS Assay for Inhibitors of Fructose-1,6-bisphosphate Aldolase from Giardia Lamblia; purified Giardia FBPA; 290,000 tested, 0.71% active; Potency, µM (highest dose often 59.6 µM), without a hit: top-dose activity, negative = inhibition, usual class: inhibitors; A8B2U2; AID 2451, 2010; note: potency is the fitted concentration of half-maximal effect; % is set by controls: 0 for no effect and ±100 for the full control effect; nearly all actives have a fitted effect of over 55% in size
# Target sequence (A8B2U2 whole entry, looked up): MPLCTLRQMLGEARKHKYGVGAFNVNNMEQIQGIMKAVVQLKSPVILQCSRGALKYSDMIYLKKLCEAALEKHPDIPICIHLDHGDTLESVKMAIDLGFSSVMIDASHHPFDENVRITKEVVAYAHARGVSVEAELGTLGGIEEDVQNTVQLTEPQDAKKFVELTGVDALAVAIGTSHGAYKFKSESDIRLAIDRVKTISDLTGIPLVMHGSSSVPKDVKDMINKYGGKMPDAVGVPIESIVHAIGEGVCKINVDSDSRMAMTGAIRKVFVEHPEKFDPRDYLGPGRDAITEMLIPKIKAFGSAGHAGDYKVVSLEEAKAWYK
#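 Giardia FBPA (40 nM reagent) was preincubated 10 min at RT with compound (up to 57.5 uM final), then substrate plus GAPDH/TPI/NAD/arsenate coupling system with diaphorase/resazurin was added; resorufin fluorescence (525/598 nm) was read after 20 min.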
# Pf growth 96h: Primary qHTS for delayed death inhibitors of the malarial parasite plastid, 96 hour incubation. Potency, µM (top dose mostly 28.7 µM), without a hit: at the top dose activity change, negative = inhibition, usual class: inhibitors. P. falciparum luciferase reporter growth, 96 h. 320,000 tested, 6.9% active; note: potency is the fitted concentration of half-maximal effect; % is set by controls: 0 for no effect and ±100 for the full control effect
#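 Cell-based qHTS: luciferase-tagged P. falciparum in erythrocytes (2% hematocrit, 0.05% parasitemia final) incubated with compounds for 96 hours, 37 C, 5% CO2; luciferase detection reagent then added and luminescence measured.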
# Shiga toxin inh: A qHTS for Small Molecule Inhibitors of Shiga Toxin; inhibition, % at 38.7 µM; Vero cells, Shiga toxin protein synthesis inhibition reporter; 290,000 tested, 9.2% active; in the data active = inhibition mostly above about 28%, no sharp cut-off; inactive = mostly below about 43%; note: 0% is about no effect
# Pf growth 48h: Primary qHTS for delayed death inhibitors of the malarial parasite plastid, 48 hour incubation. Potency, µM (doses to about 28.7 µM), for the others: at the top dose activity change, negative = inhibition, usual class: inhibitors. 310,000 tested, 5.9% active. P. falciparum luciferase growth in erythrocytes, 48 h; note: potency is the fitted concentration of half-maximal effect; % is set by controls: 0 for no effect and ±100 for the full control effect
#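 Luminescence readout; reporter = integrated firefly luciferase in P. falciparum. RBC culture at 2% hematocrit, 0.1% parasitemia final, 37 C/5% CO2; decreased signal taken as growth inhibition.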
# NS1 function inh: qHTS Assay for Inhibitors of Influenza NS1 Protein Function. 270,000 tested, 0.4% active. Potency, µM (highest dose often 46.1 µM), for the others: top-dose activity, positive = more growth; calls by dose curve; note: potency is the fitted concentration of half-maximal effect; actives are rising curves; nearly all actives have a fitted effect of over 50% in size
#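 Growth recovery, yeast-based: influenza A NS1 expressed in S. cerevisiae causes slow growth, and suppressors are detected by OD600. The parent strain without NS1 is used as positive control.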
# The depositor's hits bear a star; ? = inconclusive; · = no result given; [ ] = dose if it differs, or a comment. In the library only some 21% were active in any assay of this set; here they are far more common. Unless noted, calls come from the whole dose curve; as a rule, active = well fitted curve in the direction sought with a large enough effect; inconclusive = small, poorly fitted or top-dose-only effect, or another doubt; inactive = no such curve, though single readings can be large; an effect the other way counts as inactive or inconclusive.
SMILES,Cycloheximide cs,FBPA Giardia inh,Pf growth 96h,Shiga toxin inh,Pf growth 48h,NS1 function inh
O=C(CSc1nnc2c3cc(F)ccc3nc(-c3ccccc3)n12)N1CCOCC1,·,·,·,·,·,9%
CCOC(=O)N1CCC(NS(=O)(=O)c2cc(Br)cc3c2N(C(=O)CC)CC3)CC1,6,6%,-2%,-10,8.3µM*,-11%
Cc1ccc(-n2c(C)cc(C(=O)COc3cccnc3[N+](=O)[O-])c2C)cc1,43*,-10%,-18%,54*,11%,-2%
CCCCCCSc1cccc(-c2nc3cc(C)ccn3c2NC2CCCCC2)c1,·,·,?,·,9.3µM*,·
CC(C)(C)OC(=O)NN1CC(=O)N2Cc3ccccc3C[C@@H]2C1=O,-2,4%,4%,-6,-13%,2%
COc1ccc(N(CC(=O)N2CCc3ccccc3C2)S(=O)(=O)c2c(C)nn(C)c2C)cc1,0,-8%,1.2µM*,-3,·,-14%
Cc1cc(CNC(=O)COc2ccccc2)c2ccccc2n1,17*,7%,38%,80,8%,·
O=C(NCCCc1ccccc1)c1ccc(Br)o1,31*,6%,·,53,5%,-90%
c1ccc(-c2csc(N3CCOCC3)n2)cc1,30*,-1%,·,111*,71%,-73%
Cc1cccc(NS(=O)(=O)c2ccc(NC(=O)N3CCCCC3)cc2)c1,-2,0%,-18%,6,-17%,7%
O=c1[nH]c(-[n+]2ccc3ccccc3c2)c(/C=N/N=C(\[O-])c2ccccc2)s1,17*,-3%,3%,40,23%,-2%
COc1cc(C(=O)Nc2ccc3ccccc3c2)cc(OC)c1OC,14*,2%,1.7µM*,26,5.2µM*,-21%
COc1ccccc1NC(=O)COc1coc(CN2CCN(c3ccccc3)CC2)cc1=O,·,·,?,·,13µM*,·
CCOC(=O)C1=C(C)NC(=S)NC1c1ccc(-c2ccc(Cl)cc2)o1 (stereo not given),1,-21%,7.4µM*,17,?,23%
COc1ccc(S(=O)(=O)N(C)c2ccc(C(=O)N3CCN(c4ccccc4)CC3)cc2)cc1OC,-2,·,?,20,15µM*,-39%
C#CCOCCOCCOCCNc1nc(N2CCN(C(=O)Cn3cc(CCCN=C(N)N)nn3)CC2)nc(N2CCN(C(=O)[C@H](C)n3cc(CCCN=C(N)N)nn3)CC2)n1,1,-17%,?,-5,?,26%
CC1CC(=O)N(CC(=O)Nc2ccc(Br)cc2)c2ccccc2S1(=O)=O (stereo not given),-2,4%,6%,-4,-28%,-3%
CC(C)c1ccc(NC(=S)Nc2ccc3[nH]c(=O)[nH]c3c2)cc1,14,-14%,29%,24*,12%,-3%
O=c1c(-c2ccc(Cl)cc2)c[nH]n1-c1ccccc1,25*,-19%,13µM*,78*,8.3µM*,-5%
CCCCCn1c(NC(=O)c2ccco2)c(S(=O)(=O)c2ccc(C)cc2)c2nc3ccccc3nc21,5,?,?,2,5.2µM*,18%
Cc1[nH][nH]c(=O)c1C(c1ccc(Br)cc1)c1c(C)[nH][nH]c1=O,-2,-23%,?,-6,17%,3%
CC(=O)N1CCN(Cc2nc3cc(NC(=O)c4cccs4)ccc3n2C)CC1,1,-10%,6%,-7,-11%,4%
O=C(NC1CC1)C1CCN(c2nc3ccccc3s2)CC1,23*,-8%,-2%,63*,-25%,-3%
CCCS(=O)(=O)c1c(S(=O)(=O)CCC)c2c(N)cccn2c1C(=O)c1ccc(OC)cc1,1,?,-1%,-5,?,12%
COc1cccc2c(=O)c(C(=O)O)c[nH]c12,0,-1%,·,-7,19%,-5%
CCCCSC(=O)Nc1ccccc1,31*,-4%,7%,85*,5%,-9%
COc1ccc(-c2nn(-c3ccccc3)cc2/C=N/Nc2cccc(C(=O)O)c2)cc1,56*,-5%,-9%,108*,17%,·
COc1ccc(C(=O)Nc2c(N)nc(SCC(=O)c3ccccc3)[nH]c2=O)cc1,9,·,?,6,10%,12%
